DT40 TDP1 no CPT = qHTS for Inhibitors of human tyrosyl-DNA phosphodiesterase 1 (TDP1): qHTS in cells in absence of CPT; hit rate 15% among 420,000; Potency, µM (series often up to 46.2 µM), usual class: inhibitors; AID 686978, 2013; DT40 Tdp1-/- hTDP1 cells, no CPT, ATP luminescence, 48 h; note: nearly all actives have a fitted effect of over 55% in size
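Growth of hTDP1-complemented DT40 Tdp1-knockout cells is measured by ATP luminescence after at least 48 hr compound exposure at 37 °C, with DMSO substituting for the 20 nM CPT used in the parallel screen.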
CtBP-E1A inh = qHTS Assay for Inhibitors of the CtBP/E1A Interaction | CtBP / adenovirus E1A interaction (AlphaScreen) | hit rate 0.49% among 340,000 | AID 651724, 2012 | AlphaScreen GST-E1A/His-CtBP binding, 1536-well; hits give low values | activity change, % (no concentration beside the values); in the data active = activity change below about -65%; inconclusive = mostly about -30% to -63%
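In 5 uL wells, 23 nL compound meets equimolar GST-E1A and His-CtBP (5X stock 125 nM each) for 2 h, 37 °C. Beads (5X, 50 ug/mL) then 1 h, 37 °C, dark.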
Six1-Eya2 inh = qHTS Assay for Inhibitors of the Six1/Eya2 Interaction. Homeobox protein SIX1 (Homo sapiens) + Protein phosphatase EYA2 (Homo sapiens), …. AlphaScreen GST-Six1/His-Eya2 binding, biochemical; hits give low values. activity change, % (concentration not given with the values). AID 651725, 2012. hit rate 0.56% among 360,000; in the data active = activity change below about -65%; inconclusive = mostly about -30% to -63%
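Six1/Eya2 binding was read as AlphaScreen signal after compounds were pinned into GST-Six1 plus His-tagged Eya2 (5X stock 250/500 nM) in pH 8.0 Tris/NaCl/TCEP buffer, beads added, then incubated 1 h, 37 C, dark.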
IL1B secr inh = qHTS for Inhibitors of Inflammasome Signaling: IL-1-beta AlphaLISA Primary Screen; THP-1 LPS/ATP IL-1B secretion, AlphaLISA, 16 h; hits give low values; activity change, % at 57.5 µM; hit rate 4.7% among 360,000; in the data active = activity change below about -50%; inconclusive = mostly about -30% to -49%
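Secreted IL-1B measured by AlphaLISA bead assay after 16 h compound exposure of THP-1 cells; compounds (final up to 57.5 uM) added 1 h before LPS (250 ng/mL) and ATP (1.25 mM) stimulation; lower signal means less secretion.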
DT40 TDP1 CPT = qHTS for Inhibitors of human tyrosyl-DNA phosphodiesterase 1 (TDP1): qHTS in cells in presence of CPT; chicken DT40 Tdp1-/-;hTDP1 cells + 20 nM CPT, ATP luminescence, 48 h; Potency, µM (doses to about 46.2 µM), usual class: inhibitors; hit rate 12% among 420,000; AID 686979, 2013; note: nearly all actives have a fitted effect of over 55% in size
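Chicken DT40 Tdp1-/- cells stably complemented with human TDP1 were seeded at 400 cells/well in medium containing 20 nM camptothecin, exposed to pin-transferred compounds, and grown at 37 °C for at least 48 hr. Viability was read as ATP luminescence.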
TDP1 inh = qHTS Assay for Inhibitors of Tyrosyl-DNA Phosphodiesterase (TDP1). Tyrosyl-DNA phosphodiesterase 1 (Homo sapiens), Q9NUW8. hit rate 0.28% among 350,000. AID 485290, 2010. recombinant TDP1, AlphaScreen DNA substrate cleavage. Potency, µM (top dose mostly 130 µM), usual class: inhibitors; note: nearly all actives have a fitted effect of over 40% in size
Target sequence (Q9NUW8 whole entry, looked up): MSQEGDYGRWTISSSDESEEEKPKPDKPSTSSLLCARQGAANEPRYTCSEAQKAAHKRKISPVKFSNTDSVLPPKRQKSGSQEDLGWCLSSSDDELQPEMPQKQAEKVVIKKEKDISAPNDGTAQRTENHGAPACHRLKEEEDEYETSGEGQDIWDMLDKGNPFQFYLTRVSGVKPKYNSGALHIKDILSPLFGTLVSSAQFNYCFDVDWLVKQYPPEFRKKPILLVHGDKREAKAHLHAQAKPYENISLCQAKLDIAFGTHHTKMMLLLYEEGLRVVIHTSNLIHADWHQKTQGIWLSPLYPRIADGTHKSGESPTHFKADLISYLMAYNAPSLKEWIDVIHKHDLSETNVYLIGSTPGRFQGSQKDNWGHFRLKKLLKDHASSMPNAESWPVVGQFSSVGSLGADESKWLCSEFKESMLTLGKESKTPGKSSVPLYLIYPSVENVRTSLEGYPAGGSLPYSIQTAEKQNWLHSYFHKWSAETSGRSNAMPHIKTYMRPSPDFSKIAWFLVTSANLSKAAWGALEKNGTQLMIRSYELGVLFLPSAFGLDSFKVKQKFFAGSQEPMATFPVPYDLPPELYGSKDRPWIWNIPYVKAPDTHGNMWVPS
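Compounds were preincubated with Tdp1 (1 nM final) for 15 min at room temperature before substrate (15 nM final) started a 5 min reaction; beads (10 ug/ml final) were then added for 10 min before AlphaScreen detection.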
Hits are given with their value; - = inactive; ? = inconclusive; . = not tested or not shown. Hits are enriched below; roughly 18% of the tested compounds scored in any of these assays. Unless noted, calls come from the whole dose curve; as a rule, active = well fitted curve in the direction sought with a large enough effect; inconclusive = small, poorly fitted or top-dose-only effect, or another doubt; inactive = no such curve, though single readings can be large; an effect the other way counts as inactive or inconclusive.

SMILES	DT40 TDP1 no CPT	CtBP-E1A inh	Six1-Eya2 inh	IL1B secr inh	DT40 TDP1 CPT	TDP1 inh
O=C(O)c1cc(NS(=O)(=O)c2ccc(NC3CCCCC3)c([N+](=O)[O-])c2)cc(C(=O)O)c1	-	-	-	-	-	-
CC(=O)c1cccc(NC(=O)CCS(=O)(=O)c2cc(Br)cc3c2N(C(=O)C2CC2)CC3)c1	?	.	.	.	?	-
CN1C(=O)c2cccc(N(C)C)c2C1=O	-	-	-	-	-	-
O=C(Nc1cc(Cl)cc(Cl)c1)c1cc(S(=O)(=O)NC2CCCC2)ccc1F	21µM	.	.	.	?	-
CCOc1ccc(S(=O)(=O)N2CCCCC2)cc1NC(=O)CCc1ccc(OC)cc1	-	-	-	-	-	-
COc1ccc2c(Cl)c(-c3nnc(SCC(N)=O)n3C)sc2c1	-	-	-	-	?	-
c1ccc(-c2c(-c3ccccc3)n(Cc3ccco3)c3ncnc(NCCCn4ccnc4)c23)cc1	?	?	?	-98.2	?	-
CCCOc1ccc(CCC(=O)N/N=C/c2ccco2)cc1	-	-	-	.	-	-
Cc1cccc(CNC(=O)c2ccc(NC(=O)N3CC(C)Sc4ccccc43)cc2)c1 (configuration not stated)	16µM	.	.	.	21µM	-
O=C(N/N=C/c1ccccc1O)C1SCCCS1	6.5µM	-95	-92	-	12µM	-
COc1ccc2cc(C)c3nnc(SCC(=O)Nc4nc(-c5ccc(F)cc5)cs4)n3c2c1	23µM	-	-	-	21µM	-
CCOc1ccccc1/C=C/c1onc(C)c1S(=O)(=O)N1CCC(C(=O)NC)CC1	?	-	-	-	?	.
COc1cc(OC)cc(-c2c(-c3cccs3)c3cc(-c4cnc(OC)nc4)ccc3n2C)c1	15µM	-	-	-	?	-
COC(=O)CN1C(=O)[C@H]2[C@@H](/C=C/c3ccccc3)N3C(=O)CN(Cc4ccccn4)C(=O)[C@@]3(Cc3ccccc3)[C@H]2C1=O	-	-	-	-	-	-
CN(Cc1ccccc1F)Cc1cc(=O)oc2cc(O)c(Cl)cc12	16µM	-	-	-	15µM	-
CCCOc1ccccc1C(=O)N(Cc1ccc(C)o1)C1CCS(=O)(=O)C1 (configuration not stated)	?	.	-	-	-	-
CSCc1c(C(=O)N2CCCc3ccccc32)oc2ccccc12	?	-	-	-	14.6µM	-
CCOc1ccc(NC(=O)CN(C)C(=O)CN2C(=O)C3CC=CCC3C2=O)cc1OCC (configuration not stated)	-	-	-	-	-	-
CCc1nc(-n2[nH]c(=O)c3ccccc3c2=O)c2c3c(sc2n1)CCCC3	-	-	-	-	-	.
COc1ccc(C(=O)NCc2n[nH]c(=S)n2-c2ccccc2)cc1OC	?	-	-	-	-	.
CCn1c(-c2ccc(C)cc2)n[nH]c1=S	?	-	-	-	21µM	-
COc1ccccc1N1CCN(C(=O)c2ccc(-c3ccc(Cl)cc3)o2)CC1	2.3µM	.	-	-	3.7µM	-
c1cc(-c2cc3nc(NCC4CC4)ccn3n2)ccc1OCCN1CCOCC1	23.1µM	-	-	-	23.1µM	.
O=S(=O)(Nc1nc2ccccc2nc1N1CCc2ccccc2C1)c1ccc(Br)cc1	18µM	-	?	-	?	-
Cc1cc(/C=C/c2ccnc3ccccc23)ccc1N(C)C	5.62µM	.	.	.	5.62µM	.
SMILES	DT40 TDP1 no CPT	CtBP-E1A inh	Six1-Eya2 inh	IL1B secr inh	DT40 TDP1 CPT	TDP1 inh
CC(Sc1nnc(-c2cccnc2)n1-c1ccccc1)C(=O)NCc1ccc2c(c1)OCO2 (configuration not stated)	-	-	-	-	-	-
Cc1cc(NC(=O)Nc2nnc(N(C)C3CCCCC3)s2)ccc1Br	?	.	.	.	?	-
CC(C)(O)CNC(=O)C(Cc1ccccc1)N1C(=O)c2ccccc2C1=O (configuration not stated)	-	-	-	-	-	.
CCOCc1c(C(=O)Nc2ccc3nc(N4CCOCC4)sc3c2)oc2ccccc12	?	-	-	-	21µM	-
CCOC(=O)c1ccc(CSc2nnc(-c3ccncc3)n2N)cc1	-	-	-	-	-	-
COc1ccc(CNC(=O)N2CCN(S(=O)(=O)c3ccc(C)cc3C)CC2)cc1	-	-	-	?	-	-
O=C(Nc1cccc2ccccc12)c1cnccn1	-	-	-	-	-	-
C=Cc1ccc(Cn2nc(-c3ccc(C)cc3)ccc2=O)cc1	?	-	-	-78.8	?	-
O=C(O)CC12CC3CC(C1)CC(n1ncc(NCc4ccc(F)cc4Cl)c(Cl)c1=O)(C3)C2	-	-	-	-	-	-
Nc1nc(=S)c2ncn(C3OC(CO)C(O)C3O)c2[nH]1 (configuration not stated)	8.2µM	?	?	-	4.11µM	?
CCOC(=O)c1ccc(NS(=O)(=O)c2ccc3c(c2)oc(=O)n3C)cc1	?	-	-	-	3.66µM	-
Cc1sc2ncnc(N3CCC(C(=O)Nc4ccc(Cl)cc4Cl)CC3)c2c1C	18µM	-	-	-	?	-
Cc1ccc(NC(=O)Cn2c(=O)n(Cc3nc(-c4ccccc4)no3)c(=O)c3cc4c(cc32)OCO4)cc1C	?	.	.	.	-	-
CCOc1ccc(N(Cc2cc3cc(OC)ccc3[nH]c2=O)C(=O)C2CCCO2)cc1 (configuration not stated)	18.4µM	-	-	-	?	-
O=C(CNC(=O)c1ccco1)Nc1ccc(F)c(Cl)c1	-	-	-	-	-	-
COc1ccc(CCN2C(=O)CC(NC34CC5CC(CC(C5)C3)C4)C2=O)cc1OC (configuration not stated)	18µM	-	-	-	?	-
Cc1ccc(Sc2c([N+](=O)[O-])c(=O)n(C)c3ccccc23)cc1	13µM	-	-	-	15µM	.
CCOc1ccc(CN(CC)C(=O)Cc2c[nH]c3ccccc23)cc1OC	14.6µM	-	-	-	?	-
COc1ccc(N2CCN(c3nc4ccccc4n4c(C)nnc34)CC2)cc1	-	.	.	.	-	-
COc1cc(C(O)c2nc(-c3cccc(C(F)(F)F)c3)cs2)ccc1F (configuration not stated)	?	-	-	?	16µM	.
Cc1cc(-c2ccc(S(=O)(=O)N3CCCCC3)s2)on1	?	.	-	-	-	-
COc1ccc(NS(=O)(=O)c2cc(NC(=O)CNC(=O)c3ccc(C)s3)ccc2Cl)cc1	-	-	-	-	-	-
CCOCCCNC(=O)C(c1ccc(Cl)cc1)N(Cc1cccs1)C(=O)c1ccc(NC(C)=O)cc1 (configuration not stated)	16µM	.	.	.	15µM	-
COc1ccccc1N1CCN(S(=O)(=O)c2ccc(F)c(C(=O)Nc3ccc(Cl)cc3C(F)(F)F)c2)CC1	20.6µM	.	.	.	?	-
O=C(NCc1cccs1)c1ccc2c(c1)sc1nc(-c3ccc(F)cc3)cn12	?	.	.	.	-	-
